Measured values from PubChem BioAssay AID1159580 (chemical genetic matrix, 2015).
Values joined by “and” are separate entries in the source; they are usually repeats but may differ in a detail not shown here. Equal entries are not always repeated. In all, about 5,500 compounds went through this assay and about 2,000 (36%) were called active. Roughly 18% stayed inconclusive and do not appear here. Cut-off read from the data, not from the text of the source: active = normalized growth mostly below about 0.91 (no sharp cut-off); inconclusive = no clear call, values can overlap the other calls; inactive = mostly above about 0.92. This is one part of the list.

Experiment: chemical genetic growth profiling, strain panel (AID 1159580);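 note: tested at 20 µM; growth read once vehicle control cultures reached saturation at 30 °C; 1 = growth at the plate median or of vehicle wells; lower values mean less growth of the strain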
Details: growth OD

Measured: normalized growth

CN(C)CCC=C1c2ccccc2CCc2ccccc21
active: S. cerevisiae deletion strains, locus YNL209W, strain ssb2, stronger effect = lower value 0.897
inactive: S. cerevisiae deletion strains, locus YJR066W, strain TOR1, stronger effect = lower value 0.983 | S. cerevisiae deletion strains, locus YJR075W, strain HOC1, stronger effect = lower value 0.981 | S. cerevisiae deletion strains, locus YKL009W, strain mrt4, stronger effect = lower value 0.998 | S. cerevisiae deletion strains, locus YKL068W, stronger effect = lower value 0.998 | S. cerevisiae deletion strains, locus YKL085W, strain MDH1 (second series), stronger effect = lower value 0.996 | S. cerevisiae deletion strains, locus YKL085W, strain MDH1, stronger effect = lower value 0.996 | S. cerevisiae deletion strains, locus YKL160W, strain elf1, stronger effect = lower value 1.01 | S. cerevisiae deletion strains, locus YKL190W, strain CNB1, stronger effect = lower value 1.01 | S. cerevisiae deletion strains, locus YKR001C, strain vps1, stronger effect = lower value 0.985 | S. cerevisiae deletion strains, locus YKR026C, strain gcn3, stronger effect = lower value 0.998 | S. cerevisiae deletion strains, locus YKR091W, strain srl3, stronger effect = lower value 0.964 | S. cerevisiae deletion strains, locus YLL001W, strain dnm1, stronger effect = lower value 1.02 | S. cerevisiae deletion strains, locus YLL026W, stronger effect = lower value 1 | S. cerevisiae deletion strains, locus YLL041C, strain sdh2, stronger effect = lower value 0.986 | S. cerevisiae deletion strains, locus YLR027C, strain aat2, stronger effect = lower value 0.997 | S. cerevisiae deletion strains, locus YLR039C, strain RIC1, stronger effect = lower value 1.05 | S. cerevisiae deletion strains, locus YLR058C, strain SHM2, stronger effect = lower value 1.01 | S. cerevisiae deletion strains, locus YLR102C, strain apc9, stronger effect = lower value 0.987 | S. cerevisiae deletion strains, locus YLR113W, strain HOG1, stronger effect = lower value 1.02 | S. cerevisiae deletion strains, locus YLR221C, strain rsa3, stronger effect = lower value 0.94 | S. cerevisiae deletion strains, locus YLR258W, strain gsy2, stronger effect = lower value 0.972 | S. cerevisiae deletion strains, locus YLR262C, strain YPT6 (second series), stronger effect = lower value 1.06 | S. cerevisiae deletion strains, locus YLR262C, strain YPT6, stronger effect = lower value 1.1 | S. cerevisiae deletion strains, locus YLR268W, strain sec22, stronger effect = lower value 0.998 | S. cerevisiae deletion strains, locus YLR320W, strain mms22, stronger effect = lower value 0.95 | S. cerevisiae deletion strains, locus YLR330W, strain CHS5, stronger effect = lower value 1.01 | S. cerevisiae deletion strains, locus YLR342W, strain FKS1 (second series), stronger effect = lower value 0.981 | S. cerevisiae deletion strains, locus YLR342W, strain FKS1, stronger effect = lower value 0.963 | S. cerevisiae deletion strains, locus YLR357W, strain rsc2, stronger effect = lower value 0.92 | S. cerevisiae deletion strains, locus YLR370C, strain arc18, stronger effect = lower value 0.956 | S. cerevisiae deletion strains, locus YLR371W, strain rom2, stronger effect = lower value 1 | S. cerevisiae deletion strains, locus YLR384C, strain iki3, stronger effect = lower value 0.988 | S. cerevisiae deletion strains, locus YLR418C, strain cdc73, stronger effect = lower value 0.985 | S. cerevisiae deletion strains, locus YML016C, strain PPZ1, stronger effect = lower value 1 | S. cerevisiae deletion strains, locus YML032C, strain rad52, stronger effect = lower value 0.993 | S. cerevisiae deletion strains, locus YML120C, strain ndi1, stronger effect = lower value 0.986 | S. cerevisiae deletion strains, locus YML124C, strain tub3, stronger effect = lower value 0.99 | S. cerevisiae deletion strains, locus YMR058W, strain fet3, stronger effect = lower value 0.979 | S. cerevisiae deletion strains, locus YMR078C, strain ctf18, stronger effect = lower value 1 | S. cerevisiae deletion strains, locus YMR125W, strain sto1, stronger effect = lower value 0.924 | S. cerevisiae deletion strains, locus YMR129W, stronger effect = lower value 0.971 | S. cerevisiae deletion strains, locus YMR205C, strain PFK2, stronger effect = lower value 0.995 | S. cerevisiae deletion strains, locus YMR223W, strain ubp8, stronger effect = lower value 1 | S. cerevisiae deletion strains, locus YMR231W, strain pep5, stronger effect = lower value 0.987 | S. cerevisiae deletion strains, locus YMR263W, strain SAP30, stronger effect = lower value 1.01 and 1.02 | S. cerevisiae deletion strains, locus YMR307W, strain GAS1, stronger effect = lower value 1.04 and 1.01 | S. cerevisiae deletion strains, locus YNL067W, strain RPL9B, stronger effect = lower value 1.01 | S. cerevisiae deletion strains, locus YNL071W, strain lat1, stronger effect = lower value 0.998 | S. cerevisiae deletion strains, locus YNL153C, strain GIM3, stronger effect = lower value 1 and 0.972 | S. cerevisiae deletion strains, locus YNL175C, strain NOP13, stronger effect = lower value 1.01 | S. cerevisiae deletion strains, locus YNL183C, strain NPR1, stronger effect = lower value 0.998 | S. cerevisiae deletion strains, locus YNL197C, strain WHI3, stronger effect = lower value 1.06 | S. cerevisiae deletion strains, locus YNL224C, strain SQS1, stronger effect = lower value 1.03 | S. cerevisiae deletion strains, locus YNL233W, strain BNI4, stronger effect = lower value 1.01 | S. cerevisiae deletion strains, locus YNL248C, strain rpa49, stronger effect = lower value 0.915 | S. cerevisiae deletion strains, locus YNL250W, strain rad50, stronger effect = lower value 0.995 | S. cerevisiae deletion strains, locus YNL271C, strain bni1, stronger effect = lower value 1 | S. cerevisiae deletion strains, locus YNL298W, strain CLA4, stronger effect = lower value 0.991 | S. cerevisiae deletion strains, locus YNL307C, strain MCK1, stronger effect = lower value 0.999 | S. cerevisiae deletion strains, locus YNL322C, strain KRE1 (second series), stronger effect = lower value 0.997 | S. cerevisiae deletion strains, locus YNL322C, strain KRE1, stronger effect = lower value 1.01 | S. cerevisiae deletion strains, locus YNR049C, strain mso1, stronger effect = lower value 0.974 | S. cerevisiae deletion strains, locus YNR052C, strain pop2, stronger effect = lower value 0.998 | S. cerevisiae deletion strains, locus YOL012C, strain htz1 1.09 | S. cerevisiae deletion strains, locus YOL147C, strain pex11, stronger effect = lower value 1 | S. cerevisiae deletion strains, locus YOR001W, strain rrp6, stronger effect = lower value 0.971 | S. cerevisiae deletion strains, locus YOR061W, strain CKA2, stronger effect = lower value 1.01 | S. cerevisiae deletion strains, locus YOR069W, strain VPS5, stronger effect = lower value 1.01 | S. cerevisiae deletion strains, locus YOR070C, strain gyp1, stronger effect = lower value 0.975 | S. cerevisiae deletion strains, locus YOR080W, strain dia2, stronger effect = lower value 0.987 | S. cerevisiae deletion strains, locus YOR083W, strain WHI5 (second series), stronger effect = lower value 1.08 | S. cerevisiae deletion strains, locus YOR083W, strain WHI5, stronger effect = lower value 0.975 | S. cerevisiae deletion strains, locus YOR106W, strain vam3, stronger effect = lower value 0.96 | S. cerevisiae deletion strains, locus YOR136W, strain idh2, stronger effect = lower value 0.984 | S. cerevisiae deletion strains, locus YOR144C, strain elg1, stronger effect = lower value 0.977 | S. cerevisiae deletion strains, locus YOR184W, strain ser1, stronger effect = lower value 0.991 | S. cerevisiae deletion strains, locus YOR231W, strain MKK1, stronger effect = lower value 1.05 | S. cerevisiae deletion strains, locus YOR265W, strain rbl2, stronger effect = lower value 0.98 | S. cerevisiae deletion strains, locus YOR270C, strain vph1, stronger effect = lower value 0.87 | S. cerevisiae deletion strains, locus YOR290C, strain snf2, stronger effect = lower value 0.938 | S. cerevisiae deletion strains, locus YOR316C, strain cot1, stronger effect = lower value 0.993 | S. cerevisiae deletion strains, locus YPL051W, strain arl3, stronger effect = lower value 0.957 | S. cerevisiae deletion strains, locus YPL078C, strain atp4, stronger effect = lower value 0.994 | S. cerevisiae deletion strains, locus YPL106C, strain sse1, stronger effect = lower value 0.987 | S. cerevisiae deletion strains, locus YPL240C, strain hsp82, stronger effect = lower value 0.991 | S. cerevisiae deletion strains, locus YPL256C, strain CLN2, stronger effect = lower value 1.06 | S. cerevisiae deletion strains, locus YPR119W, strain clb2, stronger effect = lower value 1 | S. cerevisiae deletion strains, locus YPR141C, strain kar3, stronger effect = lower value 1 | S. cerevisiae deletion strains, locus YPR163C, strain tif3, stronger effect = lower value 0.999 | S. cerevisiae deletion strains, locus YPR167C, strain met16, stronger effect = lower value 1 | S. cerevisiae deletion strains, strain wtn01, stronger effect = lower value 0.982 | S. cerevisiae strains, strain wild type, stronger effect = lower value 1.01
